This is an account of results in PubChem BioAssay AID894 (National Center for Advancing Translational Sciences (NCATS), 2007).

About 6,500 (4.3%) of roughly 150,000 compounds were called active. Another 12% or so got no clear call; they are omitted. This is one part of a sample in which actives are shown more often than they occur. The call rests on the fitted dose curve; in most records, active means well fitted inhibition curve with a large enough effect (not every such curve was filed as active); inconclusive means small, poorly fitted or top-dose-only effect, or another doubt; inactive means no such curve, though single readings can be large or run the other way.
On the % scale 0 is the no-effect control and ±100 the full control effect; potency means the concentration at half of the fitted maximal effect.

Sequence of 15-hydroxyprostaglandin dehydrogenase [NAD(+)] (Homo sapiens) (P15428 whole entry, looked up): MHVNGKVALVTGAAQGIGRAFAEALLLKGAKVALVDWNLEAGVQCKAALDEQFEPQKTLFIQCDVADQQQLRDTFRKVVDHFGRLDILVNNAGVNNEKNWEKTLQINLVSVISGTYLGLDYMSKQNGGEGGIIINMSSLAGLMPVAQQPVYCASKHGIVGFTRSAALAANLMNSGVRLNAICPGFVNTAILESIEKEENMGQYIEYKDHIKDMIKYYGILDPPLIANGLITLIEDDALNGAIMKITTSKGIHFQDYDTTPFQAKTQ

This assay concerns the target 15-hydroxyprostaglandin dehydrogenase [NAD(+)] (Homo sapiens) (UniProt P15428). As to the kind of experiment: qHTS Assay for Inhibitors of HPGD (15-Hydroxyprostaglandin Dehydrogenase). Particulars: purified HPGD, NADH fluorescence kinetic, PGE2 substrate; activity change, negative = inhibition: hits give low values. In outline: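 NADH formation kinetics: reaction with 30 uM PGE2 and 1 mM NAD+ (final), 20 nM enzyme, Tris-HCl pH 8 with Tween 20, after 15 min compound preincubation at room temperature. Fluorescence change, last versus first of five reads.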
Background: In qHTS, concentration-response curves come from the screen itself.
For `CC(C)CNC(=O)CC(NCC(C)C)C(=O)O` (configuration not stated), the activity change, negative = inhibition was -6.89% (inactive).
On the same count and under the same terms, as for `O=C(c1cccc(S(=O)(=O)N2CCOCC2)c1)N1CCOCC1`, the figure is -2.21% (inactive); as for `O=C(CSc1nc2ccccc2[nH]1)Nc1nc(-c2ccccc2)c(-c2ccccc2)o1`, -28.7% (inactive).
Still for that read-out and setting: in the case of `COc1ccc(OCC(=O)Nc2cc(C)c(Cl)cc2OC)c([N+](=O)[O-])c1` it was -1.27% (inactive).
Still for that read-out and setting: in the case of `COc1nc(N(C)C)nc(N2CC(=O)N(CCNS(=O)(=O)c3ccc(C)cc3)C2=N)n1` it was -10.5% (inactive); in that of `Cc1c(/C=N/N2C(=O)C3C4C=CC(C4)C3C2=O)c2ccccc2n1C` (configuration not stated), -1.58% (inactive).
Consider `O=c1[nH]c(-c2cccs2)nc2ccccc12`, for which the Potency was 15.8 µM (active).
For `O=C(Oc1ccccc1C(=S)N1CCCCC1)c1cc([N+](=O)[O-])cc([N+](=O)[O-])c1`, the Potency is 14.1 µM (active).
Turning to `COC(=O)/C=C\C(=O)Nc1cccc([N+](=O)[O-])c1`, the Potency is 3.16 µM (active).
With `O=C(COC(=O)Cc1ccc(F)cc1)Nc1cc(S(=O)(=O)N2CCOCC2)ccc1N1CCCC1`, the activity change, negative = inhibition was -3.83% (inactive).
Same read-out and setting: in the case of `Cc1ccc2nsnc2c1NC(=O)c1ccccc1[N+](=O)[O-]` it was -15.8% (inactive); in that of `COC(=O)C1=NNC2(c3ccc(C)cc3)C(=O)N(c3cccc(C)c3C)C(=O)C12` (configuration not stated), -7.55% (inactive).
As for `Cc1cc(C)n(CC(O)CN(c2ccccc2)S(=O)(=O)c2ccc3ccccc3c2)n1` (configuration not stated), the activity change, negative = inhibition is -6.52% (inactive).
On the same count and under the same terms, in the case of `N=C1C(=O)OCC1c1ccccc1NC(=O)CN1CCCCC1` (configuration not stated) it was -11.6% (inactive).
Same read-out and setting: in the case of `COc1ccnc(Oc2ccccc2)n1` it was -1.44% (inactive).
On the same count and under the same terms, as for `C=C(C(C)=O)C(O)c1cccs1` (configuration not stated), the figure is -6.13% (inactive).
With `O=C(CCc1ccccc1)Nc1nn[nH]n1`, the activity change, negative = inhibition was -9.52% (inactive).
Same read-out and setting: in the case of `O=c1c2ccccc2c(-c2ccccc2)nn1Cc1ccccc1` it was -16.5% (inactive); in that of `CCCc1nc(SCC(=O)Nc2ccccc2OC)c2c(=O)n(C)c(=O)n(C)c2n1`, -0.308% (inactive); in that of `O=C(CSCC(=O)Nc1cccc([N+](=O)[O-])c1)Nc1ccccc1`, -9.37% (inactive).
Same read-out and setting: as for `COc1cc(OC)cc(C(=O)NCC(=O)OCc2csc(-c3ccccc3)n2)c1`, the figure is -9.37% (inactive); as for `CN1CCC(=NNC(=O)c2ccc(N(Cc3ccc(Cl)cc3)S(C)(=O)=O)cc2)CC1`, -8.83% (inactive).
Same read-out and setting: in the case of `CCOc1ccc(/C=N/NC(=O)C(C)Sc2ccccn2)cc1OCC` (configuration not stated) it was -18.1% (inactive).
Regarding `O=C(Cc1ccccc1)NCc1ccc(F)cc1`, the activity change, negative = inhibition was -22.4% (inactive).
Still for that read-out and setting: in the case of `CC(=O)Nc1ccc(NC(=O)C(C)OC(=O)c2ccccc2C(=O)c2ccc(Cl)c([N+](=O)[O-])c2)cc1` (configuration not stated) it was -2.62% (inactive).
Still for that read-out and setting: in the case of `CCOC(=O)c1c(/N=C/C2C(=O)CC(C)(C)CC2=O)sc(C)c1C` it was -11.6% (inactive); in that of `C=CCN1C(=O)C(Cc2ccc(OCC)cc2)SC1=Nc1ccc(C(=O)O)cc1` (configuration not stated), -8.9% (inactive).
Still for that read-out and setting: as for `O=C(C(=O)N1CCc2ccccc2C1)N1CCc2ccccc2C1`, the figure is -4.51% (inactive).
Turning to `COc1ccc(Cn2c(-c3ccc(Cl)cc3)c[n+]3ccccc23)cc1`, the activity change, negative = inhibition was 1.07% (inactive).
Turning to `Cc1cnc(NC(=O)CSc2c(Cl)cccc2Cl)s1`, the activity change, negative = inhibition was -12.6% (inactive).
Turning to `COC(C(=O)Nc1ccc(C(C)=O)cc1)c1ccccc1` (configuration not stated), the activity change, negative = inhibition was -9.31% (inactive).
Still for that read-out and setting: as for `COc1ccccc1-c1cc(C(=O)NCCCn2ccnc2)no1`, the figure is -21.8% (inactive); as for `CCN=C1S/C(=C\c2cc(Br)ccc2OCC(=O)OCC)C(=O)N1CC`, 51.2% (inactive).
Consider `Cc1cnc(NC(=O)CSc2nnc(-c3ccc(Cl)cc3Cl)n2N)s1`, for which the Potency is 25.1 µM (active).
Regarding `CCSC(C)CC1C/C(=N/O)c2c(C)noc2C1` (configuration not stated), the Potency was 25.1 µM (active).
Take `CCOc1cc(C(=O)OCC(=O)Nc2cccc(C)c2)ccc1OCC(=O)N1CCOCC1`: the activity change, negative = inhibition is -18.5% (inactive).
For `Cc1cc(C)c(C#N)c(SCS(=O)c2ccc(C(C)(C)C)cc2)n1` (configuration not stated), the Potency was 15.8 µM (active).
Regarding `Cc1cc([N+](=O)[O-])ccc1NC1CCCC1`, the activity change, negative = inhibition is -16.1% (inactive).
The same measure, in the same setting: as for `CCc1nnc(NC(=O)C2CC(=O)N(c3ccc4c(c3)OCCO4)C2)s1` (configuration not stated), the figure is -28.3% (inactive); as for `O=C(OC1CCOC1=O)c1cccc(S(=O)(=O)Nc2ccc(F)cc2)c1` (configuration not stated), -0.633% (inactive).
Still for that read-out and setting: as for `S=C(NCc1ccc(Cl)cc1)NC1CCCCC1`, the figure is -2.44% (inactive).
In the case of `CCCCC/C=C\C/C=C\CCCCCCCCCC(=O)NCC(=O)O`, the activity change, negative = inhibition is -8.47% (inactive).
The same measure, in the same setting: as for `Cc1ccc(C(=O)NC(C)c2ccccc2)cc1Br` (configuration not stated), the figure is -29.6% (inactive); as for `COc1cc(NC(=O)c2cc([N+](=O)[O-])ccc2Br)ccc1NC(=O)c1ccco1`, -20.2% (inactive).
In the case of `Cc1nnc(SCC(=O)NCc2cccs2)[nH]c1=O`, the activity change, negative = inhibition was -0.933% (inactive).
For `O=C(NC1CCCC1)c1ccc(Br)s1`, the Potency is 3.55 µM (active).
On to `O=[N+]([O-])c1ccc(N/N=C2/CCCCC2c2ccccn2)c([N+](=O)[O-])c1` (configuration not stated), for which the activity change, negative = inhibition was -4.22% (inactive).
In the case of `O=C(Nc1nc(-c2ccncc2)cs1)C1COc2ccccc2O1` (configuration not stated), the Potency is 7.94 µM (active).
As to `Cn1c(=NC(=O)CSCC(=O)N2CCOCC2)sc2ccccc21`, the activity change, negative = inhibition is -16.8% (inactive).
Consider `Cc1ccc(C2CC(=O)NC(SCC(=O)OCc3ccccc3)=C2C#N)o1` (configuration not stated), for which the activity change, negative = inhibition was -25.8% (inactive).
Take `Cc1ccc(C(=O)N2CCCCCC2)cc1Br`: the Potency was 5.01 µM (active).
As to `CCOc1ccccc1NC(=O)C1CCC(CNc2c(N3CCOCC3)c(=O)c2=O)CC1` (configuration not stated), the activity change, negative = inhibition was -25.1% (inactive).
`S=c1[nH]nc(-c2cccnc2)n1/N=C/C(Cl)=C\c1ccccc1`: the Potency is 1.58 µM (active).
In the case of `CCc1nnc(NS(=O)(=O)c2ccc(N=Cc3c(C)[nH]n(-c4ccc(C)cc4)c3=O)cc2)s1`, the Potency is 25.1 µM (active).
On to `Cc1cccc(NC(=O)CSc2nnc(NC(=O)CN3CCOCC3)s2)c1`, for which the activity change, negative = inhibition was -8.48% (inactive).
Same read-out and setting: in the case of `CCOC(=O)c1c(NC(=O)c2ccc(N3CCOCC3)c([N+](=O)[O-])c2)sc(C)c1C` it was -7.82% (inactive); in that of `Cc1ccc(CN2CCN(/N=C/c3cccnc3)CC2)c(C)c1`, -0.74% (inactive); in that of `Cn1cnc([N+](=O)[O-])c1Nc1ccccc1O`, -2.73% (inactive).
The same measure, in the same setting: as for `CCOC(=O)CSc1nnc(-c2ccncc2)o1`, the figure is -12.2% (inactive); as for `Cc1ccc(S(=O)(=O)N2CCC(C(=O)N[C@@H](C)C(=O)NCc3ccco3)CC2)cc1`, -1.88% (inactive); as for `Cc1cc(C(=O)Nc2c(C)nn(Cc3ccccc3)c2C)on1`, -12.9% (inactive).
For the compound `O=C(Cc1ccc(-n2c(=O)c3sccc3n(Cc3ccc(F)cc3)c2=O)cc1)NCc1ccco1`, the activity change, negative = inhibition was -7.92% (inactive).
